Laboratory results from PubChem BioAssay AID1857 (The Scripps Research Institute Molecular Screening Center, 2009).
Out of some 1,300 compounds screened, about 290 (22%) were called active. Many of the other results were omitted from the sample, so actives are more common in it than they were. A number with no mark means an inactive call.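 Rule for the calls: active = inhibition above the mean of all tested compounds plus 3 SD (cut at about 19% in these data); inactive = the rest.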

Tested on: VIM-2 metallo-beta-lactamase (Pseudomonas aeruginosa)
Test: VIM-2 CCF2 hydrolysis inhibition, orthogonal readout – biochemical, FRET, epi-absorbance artifact exclusion, artefact control for selective VIM-2 inhibitor project, confirmation (AID 1857);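 note: 0% = VIM-2 plus DMSO and 100% = no enzyme wells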
Conditions: purified VIM-2, CCF2 FRET substrate hydrolysis; at 5.6 µM; hits give high values

Compound | inhibition
Cc1cc(=O)oc2c(C)c(OCC(=O)N3CCN(Cc4ccc5c(c4)OCO5)CC3)ccc12 | -0.88%
Cc1cc(OCc2cc(C(=O)O)oc2C)c2c3c(c(=O)oc2c1)CCCC3 | 80.6% (active)
